For part of these data: Potency and affinity values are given separately. The source made the active and inactive calls. Unless noted, no rule for the calls is given here.
Experiments:
[1] = antimalarial activity against Dd2 strain (AID 2302;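 active = growth inhibition above 50% at the single 2 µM test dose, taken to imply half-maximal potency below 2 µM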;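 also: 0% = DMSO untreated growth and 100% = chloroquine plus artemisinin killed control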); settings: P. falciparum Dd2 in RBCs, LDH growth readout, 72 h; at 2 µM; stronger effect = higher value
[2] = human hepatoma cell viability loss – ATP luminescence, cytotoxicity control for P. falciparum antimalarial project, primary screen (AID 2303;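 active = inhibition above 50%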;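 also: 0% = DMSO wells and 100% = digitonin-killed cells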); settings: HepG2 viability, 24-48 h, at 10 µM, stronger effect = higher value
[3] = molecular target: L-lactate dehydrogenase (Plasmodium falciparum (isolate CDC / Honduras)) (UniProt Q27743); assay: PfLDH activity inhibition – cell lysate, 3D7 strain, counter-screen for P. falciparum growth inhibition project (AID 2304);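 also: 0% = vehicle and 100% = reference inhibitor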; settings: P. falciparum 3D7 crude extract, LDH APAD/NBT absorbance; at 2 µM; stronger effect = higher value
[4] = inhibition of 3D7 malaria parasite growth – strain 3D7 (AID 2306);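 also: 0% = DMSO wells and 100% = chloroquine plus artemisinin control wells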; settings: P. falciparum 3D7 erythrocytic growth, LDH absorbance, 72 h; at 2 µM; stronger effect = higher value
[5] = molecular target: Calcium-dependent protein kinase 1 (Plasmodium falciparum (isolate 3D7)) (UniProt P62344); assay: PfCDPK1 kinase inhibitors, biochemical, TCAMS library (AID 1159585; cut-off not given, nearly all actives have IC50 up to about 0.98 µM;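 also: inhibitors leave more ATP so luminescence rises with inhibition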); settings: recombinant PfCDPK1, Kinase-Glo ATP depletion luminescence
[6] = molecular target: Plasmodium falciparum protein kinase 6 (PK6, PF3D7_1337100) (UniProt Q8IDW1); assay: PfPK6 kinase inhibitors, biochemical, TCAMS library (AID 1159586); settings: recombinant PfPK6, Kinase-Glo ATP depletion luminescence
[7] = molecular target: Protein kinase 7 (PK7), Plasmodium falciparum 3D7 (PF3D7_0213400) (UniProt Q7YTF7); assay: inhibition of Plasmodium PK7 catalytic activity – biochemical, TCAMS antimalarial set, Kinase-Glo luminescence (AID 1159587); settings: recombinant PfPK7, Kinase-Glo ATP depletion luminescence
[8] = molecular target: Calcium-dependent protein kinase 4 (Plasmodium falciparum (isolate 3D7)) (UniProt Q8IBS5); assay: PfCDPK4 kinase inhibitors, biochemical, TCAMS library (AID 1159588; cut-off not given, nearly all actives have IC50 up to about 0.91 µM); settings: recombinant PfCDPK4, Kinase-Glo ATP depletion luminescence
Chain of Calcium-dependent protein kinase 4 (Plasmodium falciparum (isolate 3D7)) (Q8IBS5 whole entry, looked up): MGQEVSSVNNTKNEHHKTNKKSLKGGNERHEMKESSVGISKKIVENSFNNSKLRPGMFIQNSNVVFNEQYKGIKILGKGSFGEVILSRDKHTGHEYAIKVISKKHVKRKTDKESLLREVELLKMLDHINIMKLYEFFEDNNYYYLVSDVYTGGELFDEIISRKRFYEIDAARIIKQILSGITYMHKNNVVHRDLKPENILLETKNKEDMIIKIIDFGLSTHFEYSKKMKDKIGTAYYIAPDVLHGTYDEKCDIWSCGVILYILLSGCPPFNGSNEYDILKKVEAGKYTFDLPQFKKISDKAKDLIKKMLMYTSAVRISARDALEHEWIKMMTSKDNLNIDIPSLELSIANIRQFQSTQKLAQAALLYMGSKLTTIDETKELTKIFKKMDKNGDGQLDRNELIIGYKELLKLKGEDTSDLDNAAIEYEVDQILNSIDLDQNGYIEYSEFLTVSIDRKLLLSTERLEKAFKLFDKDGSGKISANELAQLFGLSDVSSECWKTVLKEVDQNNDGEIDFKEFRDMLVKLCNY

Chain of Plasmodium falciparum protein kinase 6 (PK6, PF3D7_1337100) (Q8IDW1 1-305): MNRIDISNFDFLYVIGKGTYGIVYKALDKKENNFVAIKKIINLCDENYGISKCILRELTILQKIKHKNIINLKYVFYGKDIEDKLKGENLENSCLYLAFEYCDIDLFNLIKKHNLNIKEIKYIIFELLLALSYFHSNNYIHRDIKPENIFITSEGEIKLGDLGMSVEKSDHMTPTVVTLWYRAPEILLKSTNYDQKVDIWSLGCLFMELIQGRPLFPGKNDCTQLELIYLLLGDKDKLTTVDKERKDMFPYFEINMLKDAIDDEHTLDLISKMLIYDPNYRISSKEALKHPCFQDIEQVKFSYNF
Chain of Calcium-dependent protein kinase 1 (Plasmodium falciparum (isolate 3D7)) (P62344 whole entry, looked up): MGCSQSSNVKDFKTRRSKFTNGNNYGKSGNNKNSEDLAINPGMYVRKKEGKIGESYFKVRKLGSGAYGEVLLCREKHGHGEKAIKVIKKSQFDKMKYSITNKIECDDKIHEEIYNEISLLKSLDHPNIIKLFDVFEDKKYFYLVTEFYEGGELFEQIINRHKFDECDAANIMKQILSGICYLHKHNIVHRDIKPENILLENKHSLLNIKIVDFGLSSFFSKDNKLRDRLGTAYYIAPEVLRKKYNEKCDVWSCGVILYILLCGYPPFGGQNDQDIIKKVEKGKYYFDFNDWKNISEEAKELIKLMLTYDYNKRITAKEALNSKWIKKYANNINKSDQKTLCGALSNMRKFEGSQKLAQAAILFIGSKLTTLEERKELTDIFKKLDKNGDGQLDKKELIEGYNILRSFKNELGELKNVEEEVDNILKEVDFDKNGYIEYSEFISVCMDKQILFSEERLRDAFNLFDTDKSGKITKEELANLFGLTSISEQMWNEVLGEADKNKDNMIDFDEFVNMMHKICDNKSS
Chain of L-lactate dehydrogenase (Plasmodium falciparum (isolate CDC / Honduras)) (Q27743 whole entry, looked up): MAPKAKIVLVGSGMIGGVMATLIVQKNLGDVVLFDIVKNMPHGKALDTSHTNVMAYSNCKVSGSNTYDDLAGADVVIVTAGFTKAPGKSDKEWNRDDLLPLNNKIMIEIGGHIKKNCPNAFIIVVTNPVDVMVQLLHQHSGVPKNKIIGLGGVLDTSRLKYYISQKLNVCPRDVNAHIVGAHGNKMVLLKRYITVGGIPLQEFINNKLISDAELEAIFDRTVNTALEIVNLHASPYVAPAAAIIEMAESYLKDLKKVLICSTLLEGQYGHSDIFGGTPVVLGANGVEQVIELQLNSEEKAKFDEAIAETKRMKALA
Chain of Protein kinase 7 (PK7), Plasmodium falciparum 3D7 (PF3D7_0213400) (Q7YTF7 1-343): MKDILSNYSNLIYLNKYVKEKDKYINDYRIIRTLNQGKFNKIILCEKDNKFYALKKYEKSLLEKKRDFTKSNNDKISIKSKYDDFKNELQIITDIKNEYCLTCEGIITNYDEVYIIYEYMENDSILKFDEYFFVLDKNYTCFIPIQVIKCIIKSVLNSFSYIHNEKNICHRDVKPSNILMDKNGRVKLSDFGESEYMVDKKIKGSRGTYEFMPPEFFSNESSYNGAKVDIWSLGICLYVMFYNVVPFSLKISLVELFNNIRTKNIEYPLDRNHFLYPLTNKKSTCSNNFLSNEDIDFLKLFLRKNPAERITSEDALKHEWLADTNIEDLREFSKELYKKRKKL

Cc1cccc(NC(=O)NCc2ccccc2)n1
active: growth inhibition [4] 97%
inactive: growth inhibition [1] 2% | inhibition [2] 14% | inhibition [3] -2% | outcome [5] | outcome [6] | outcome [7] | outcome [8]

CCC[C@@H](/C=N/N(C)C(=O)OC(C)(C)C)NC(=O)[C@H](CC(C)C)NC(=O)c1cc2cccc(OC)c2o1
inactive: inhibition [2] 5% | inhibition [3] 6% | outcome [5] | outcome [6] | outcome [7] | outcome [8]
active: growth inhibition [1] 61% | growth inhibition [4] 88%

C[C@H](N[C@H]1CCCc2c1[nH]c1ccc(Br)cc21)c1ccccc1
active: growth inhibition [1] 95% | inhibition [2] 58% | growth inhibition [4] 96%
inactive: inhibition [3] 4% | outcome [5] | outcome [6] | outcome [7] | outcome [8]

Cc1cc(NC(=O)Nc2cccc(Cl)c2Cl)c2ccccc2n1
inactive: growth inhibition [1] 25% | inhibition [2] -5% | inhibition [3] 1% | outcome [5] | outcome [6] | outcome [7] | outcome [8]
active: growth inhibition [4] 96%

CCC(ON1C(N)=NC(N)=NC1(C)C)c1ccccc1 (stereo not given)
inactive: growth inhibition [1] -5% | inhibition [3] -4% | outcome [5] | outcome [6] | outcome [7] | outcome [8]
active: inhibition [2] 61% | growth inhibition [4] 96%

Cc1cc(NCCc2cccc(F)c2)nc(/N=C(\N)Nc2cccc(C(F)(F)F)c2)n1
inactive: inhibition [2] 42% | inhibition [3] -1% | outcome [5] | outcome [6] | outcome [7] | outcome [8]
active: growth inhibition [1] 99% | growth inhibition [4] 102%

O=C(Nc1ccc(C(F)(F)F)cc1)NC1CCN(c2ccnc3cc(Cl)ccc23)C1 (stereo not given)
active: growth inhibition [1] 99% | growth inhibition [4] 102%
inactive: inhibition [2] 20% | inhibition [3] -2% | outcome [5] | outcome [6] | outcome [7] | outcome [8]

Cc1ccnc(NC(c2cccc(Cl)c2Cl)c2ccc3cccnc3c2O)c1 (stereo not given)
inactive: growth inhibition [1] 38% | inhibition [2] 46% | inhibition [3] 7% | outcome [5] | outcome [6] | outcome [7] | outcome [8]
active: growth inhibition [4] 86%

O=C(NCc1ccc(Cl)c(Cl)c1)c1ccc(-c2nc3ccc(Cl)cc3[nH]2)cc1
inactive: growth inhibition [1] 22% | inhibition [2] 20% | inhibition [3] -6% | outcome [5] | outcome [6] | outcome [7] | outcome [8]
active: growth inhibition [4] 96%

CNS(=O)(=O)c1ccc2c(c1)nc(C1CCN(CC3CCC(NC(=O)/C=C/c4ccc(Cl)c(Cl)c4)CC3)CC1)n2C (stereo not given)
inactive: inhibition [2] 5% | inhibition [3] -2% | outcome [5] | outcome [6] | outcome [7] | outcome [8]
active: growth inhibition [1] 96% | growth inhibition [4] 102%

O=C(Nc1cccc(C(F)(F)F)c1)Nc1ccc2nonc2c1
active: growth inhibition [1] 76% | growth inhibition [4] 98%
inactive: inhibition [2] -4% | inhibition [3] 5% | outcome [5] | outcome [6] | outcome [7] | outcome [8]

CC1CCCN(S(=O)(=O)c2ccc(NC(=O)c3cc(-c4ccccc4O)n[nH]3)cc2)C1 (stereo not given)
active: growth inhibition [4] 93%
inactive: growth inhibition [1] 49% | inhibition [2] 12% | inhibition [3] 3% | outcome [5] | outcome [6] | outcome [7] | outcome [8]

CN1C(=O)C(=O)N(CCCCCON=C(N)N)C1=S
active: growth inhibition [4] 101%
inactive: growth inhibition [1] 1% | inhibition [2] 21% | inhibition [3] -1% | outcome [5] | outcome [6] | outcome [7] | outcome [8]

O=S(=O)(c1c(Cl)cc(Cl)cc1Cl)N1CCCCC(c2ccc(Cl)cc2)=N1
active: growth inhibition [1] 93% | growth inhibition [4] 95%
inactive: inhibition [2] 11% | inhibition [3] 3% | outcome [5] | outcome [6] | outcome [7] | outcome [8]

CCCC(C)Nc1nc(C)cc(N[C@@H](CC(C)C)C(=O)NCCc2ccccc2)n1 (stereo not given in full)
inactive: inhibition [2] 9% | inhibition [3] -2% | outcome [5] | outcome [6] | outcome [7] | outcome [8]
active: growth inhibition [1] 51% | growth inhibition [4] 96%

CC(C)(C)SCC(O)Cn1c2ccc(Br)cc2c2cc(Br)ccc21 (stereo not given)
inactive: inhibition [2] 4% | inhibition [3] 1% | outcome [5] | outcome [6] | outcome [7] | outcome [8]
active: growth inhibition [1] 79% | growth inhibition [4] 87%

Cc1cc(NN=Cc2cccc(F)c2)c2cccc(C)c2n1
active: growth inhibition [1] 53% | growth inhibition [4] 100%
inactive: inhibition [2] 14% | inhibition [3] 5% | outcome [5] | outcome [6] | outcome [7] | outcome [8]

CN(C)c1ccc(CN2CCC(NC(=O)c3ccc(-c4ccccc4Cl)s3)CC2)cc1
active: growth inhibition [4] 82%
inactive: growth inhibition [1] 27% | inhibition [2] 35% | inhibition [3] -1% | outcome [5] | outcome [6] | outcome [7] | outcome [8]

O=C(Nc1ccc(OC2CCN(Cc3ccc(F)cc3)CC2)c(Cl)c1)c1ccco1
inactive: inhibition [2] 2% | inhibition [3] -4% | outcome [5] | outcome [6] | outcome [7] | outcome [8]
active: growth inhibition [1] 95% | growth inhibition [4] 95%

Cc1cc(N2CCCC2)nc(Nc2ccc(NC(=O)c3ccccc3)cc2)n1
active: growth inhibition [1] 65% | growth inhibition [4] 100%
inactive: inhibition [2] 26% | inhibition [3] -3% | outcome [5] | outcome [6] | outcome [7] | outcome [8]

COc1ccc(C(=O)Nc2cc(Cl)c3c(c2)C2CCCN2CC3)cc1C(F)(F)F (stereo not given)
active: growth inhibition [4] 99%
inactive: growth inhibition [1] 33% | inhibition [2] 35% | inhibition [3] -1% | outcome [5] | outcome [6] | outcome [7] | outcome [8]

FC(F)(F)c1ccc2nc(-c3ccc(-c4cccc(CNCc5cnn(-c6ccccc6)n5)c4)cc3)[nH]c2c1
inactive: inhibition [2] 19% | inhibition [3] -1% | outcome [5] | outcome [6] | outcome [7] | outcome [8]
active: growth inhibition [1] 83% | growth inhibition [4] 99%

O=C(Nc1ccc(Cn2ncc(N3CCCNCC3)c(Cl)c2=O)cc1)Nc1ccc(F)cc1[N+](=O)[O-]
inactive: growth inhibition [1] -3% | inhibition [2] 11% | inhibition [3] -4% | outcome [5] | outcome [6] | outcome [7] | outcome [8]
active: growth inhibition [4] 90%

COc1ccc(O)c(Cc2cnc3nc(N)[nH]c(=O)c3c2C)c1
inactive: growth inhibition [1] 6% | inhibition [2] 30% | inhibition [3] -5% | outcome [5] | outcome [6] | outcome [7] | outcome [8]
active: growth inhibition [4] 96%

COc1ccccc1C1CCN(C2CCC(NC(=O)c3cc4ccccc4[nH]3)CC2)CC1 (stereo not given)
inactive: growth inhibition [1] 7% | inhibition [2] 49% | inhibition [3] 0% | outcome [5] | outcome [6] | outcome [7] | outcome [8]
active: growth inhibition [4] 88%

Cc1cccc2[nH]c(-c3ccc(-c4cccc(CN5CCCC5CN)c4)cc3)nc12 (stereo not given)
active: growth inhibition [4] 91%
inactive: growth inhibition [1] 32% | inhibition [2] 7% | inhibition [3] 3% | outcome [5] | outcome [6] | outcome [7] | outcome [8]

CC(=O)Nc1ccc(CCNC(C)Cc2ccc(C(=O)Nc3ccc(CC(C)NCCc4cccc(Cl)c4)cc3)cc2)cc1 (stereo not given)
inactive: inhibition [3] -7% | outcome [5] | outcome [6] | outcome [7] | outcome [8]
active: growth inhibition [1] 84% | inhibition [2] 50% | growth inhibition [4] 100%

COc1ccc(CNC2CCN(C)CC2)cc1-c1ccc(S(=O)(=O)NCCc2ccccn2)s1
inactive: growth inhibition [1] 12% | inhibition [2] 6% | inhibition [3] 3% | outcome [5] | outcome [6] | outcome [7] | outcome [8]
active: growth inhibition [4] 100%

Cc1cccc2[nH]c(-c3ccc(-c4ccc(NC(=O)Nc5cccc(C#N)c5)cc4)s3)nc12
active: growth inhibition [1] 100% | growth inhibition [4] 101%
inactive: inhibition [2] 33% | inhibition [3] -6% | outcome [5] | outcome [6] | outcome [7] | outcome [8]

CCCc1cc2c3c(N)nc(N)nc3ccc2n1C(CC)CC
inactive: inhibition [3] -1% | outcome [5] | outcome [6] | outcome [7] | outcome [8]
active: growth inhibition [1] 73% | inhibition [2] 70% | growth inhibition [4] 102%
